Only a selection was taken, and hits are over-represented in it overall.
Chlamy TAG: inducers of TAG accumulation in Chlamydomonas, primary screen, qHTS, Chlamydomonas reinhardtii. hit rate 0.84% among 44,000. AID 1159537, 2015. Nile Red fluorescence, 72 h. calls only at 10 µM (by protocol); call rule not given here;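 note: hits raise Nile Red signal meaning more stored TAG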
Active calls of the source: *; i = inactive; + = active, no number.

SMILES	Chlamy TAG
O=C(Nc1ccc(O)cc1)N(c1ccccc1)c1ccccc1	i
Cc1ccc(C(=O)N(C)c2ccccc2)cc1	i
O=C(CN(c1ccc([N+](=O)[O-])cc1)S(=O)(=O)c1ccccc1)NCc1ccncc1	i
Cc1ccc(C(C)C)cc1OCCCCN1CCOCC1	+
COc1cccc(OC)c1C(=O)Nc1ccc([N+](=O)[O-])cc1	i
NS(=O)(=O)c1ccc(NC(=O)CSc2nc(O)c(Cc3ccccc3)c(=O)[nH]2)cc1	i
OC(COc1ccc(Br)cc1)CN1CCOCC1 (stereo unspecified)	i
O=C(O)CC(=O)NC12CC3CC(CC(C3)C1)C2	i
CSc1cccc(NC(=O)C2CCN(C(=O)Cc3ccccc3)CC2)c1	i
COc1cc(NC(=O)CSCc2ccccc2)c(C(=O)O)cc1OC	i
CC(C)(C)c1ccc(C(=O)N2CCCCCC2)cc1	i
N#CC(=Cc1cc2c(cc1Br)OCO2)c1nc2ccccc2[nH]1	i
COc1ccc(CNC2CCSC2)cc1 (stereo unspecified)	+
CC(C)OC(=O)Nc1nnc(Cc2ccccc2)s1	i
CC(=O)C1=C(O)C(=O)N(CC(=O)O)C1c1ccccc1[N+](=O)[O-] (stereo unspecified)	i
Cc1cccc(NC(=O)C(C)N(c2ccccc2)S(C)(=O)=O)c1 (stereo unspecified)	i
C=CCN(CC=C)C(=O)c1ccccc1NC(=O)c1ccccc1C	i
COc1ccc(N2C(=O)CC(N3CCC(Cc4ccccc4)CC3)C2=O)cc1 (stereo unspecified)	i
Cc1cccc(N2CCN(C(=O)C3CCN(CC4CCCCC4)CC3)CC2)c1C	+
CN1CCCN(Cc2ccc(-c3ccccc3[N+](=O)[O-])o2)CC1	i
CSc1ccc(CN2CCOCC2)cc1	i
CCOc1ccccc1NC(=O)C(=O)NCCO	i
O=C(NCc1ccccc1)c1ccccc1NS(=O)(=O)c1ccc2c(c1)OCCO2	i
O=C(Nc1ccc(N2CCN(C(=O)c3ccccc3)CC2)cc1)c1ccc(Cl)cc1Cl	+
O=[N+]([O-])c1ccc(OCCCCN2CCCCC2)cc1	i
SMILES	Chlamy TAG
COCCCN1C(=O)C(=O)C(=C(O)c2ccc(S(=O)(=O)N(C)C)cc2)C1c1ccccc1F (stereo unspecified)	i
CCSc1nnc(NC(=O)c2cc(S(=O)(=O)N3CCCCC3)ccc2Cl)s1	i
O=C(Nc1ccc(Cl)cc1Cl)c1ccccc1	i
CCc1ccc(CN2CCC(C(=O)N(CC)Cc3ccccc3)CC2)cc1	+
Cc1ccc(CN2CCC(C(=O)N3CCN(c4ccccc4F)CC3)CC2)o1	+
O=[N+]([O-])c1cccc(CN2CCN(C3CC4CCC3C4)CC2)c1 (stereo unspecified)	i
CCc1ccc(CN(C)C2CCN(C)CC2)cc1	+
O=C(Nc1ccccc1C(=O)N1CCOCC1)c1ccccc1Br	i
Cc1c(C(=O)Nc2ccccc2C(N)=O)cccc1[N+](=O)[O-]	i
COc1ccc(C)cc1NC(=O)CN(c1ccc(C)c(Cl)c1)S(C)(=O)=O	i
Cc1cc(Nc2ccc(C(=O)O)cc2)c2cc(Cl)ccc2n1	i
CC(C)(C)NC(=O)c1ccc(CN2CCN(c3ccccc3)CC2)cc1	i
C=CCc1cccc(C)c1OCCCN1CCCC1	i
C=C(C)CN(CC)C(=O)C1CCN(Cc2cccnc2)CC1	i
CCN(CC)c1ccc(N)c(C)c1	i
OC1CCCN(Cc2ccc3c(c2)Cc2ccccc2-3)C1 (stereo unspecified)	i
Clc1ccc(OCCN2CCOCC2)c(Br)c1	i
COc1ccccc1CC(=O)NC12CC3CC(CC(C3)C1)C2	i
CN1CCN(Cc2ccc3c(c2)Cc2ccccc2-3)CC1	+
Cc1cc(C)c(OCC(=O)Nc2ccc(NC(=O)c3cccs3)cc2)c(Cl)c1	i
CCCCc1nc(SCC(=O)Nc2cc(C)on2)n[nH]1	i
O=[N+]([O-])c1ccc(N2CCOCC2)cc1NCc1ccccc1	i
COc1cccc(N2CCN(C3CCC(C)C3)CC2)c1 (stereo unspecified)	i
O=C(Nc1ccc(Cc2ccncc2)cc1)c1cc(Br)ccc1Cl	+
Cc1cccc(C(=O)Nc2sc(C)c(C)c2C(=O)O)c1	i
SMILES	Chlamy TAG
CCOc1ccc(Nc2cc(C)nc(N3CCOCC3)n2)cc1	i
CCN1CCC(N2CCN(c3ccccc3)CC2)CC1	i
CC1CCN(S(=O)(=O)c2ccc(Cl)c(C(=O)Nc3cccc([N+](=O)[O-])c3)c2)CC1	i
O=C(O)CCCC(=O)N1CCc2ccccc21	i
CN1CCN(CCCOc2ccc(C(=O)c3ccccc3)cc2)CC1	i
Cc1ccc(S(=O)(=O)Nc2ccc(CCC(=O)N3CCCC3)cc2)cc1	i
CCOc1ccc(CN2CCC(C(=O)N(CCO)Cc3ccccc3)CC2)cc1	i
CCOc1ccccc1N1CCN(Cc2ccc(Br)s2)CC1	i
CC(C)NC(=O)c1ccccc1NC(=O)Nc1ccccc1	i
c1ccc2c(c1)CCN(Cc1ccc3c(c1)OCO3)C2	+
COc1ccc2c(c1)C1C=CCC1C(c1ccc([N+](=O)[O-])cc1)N2 (stereo unspecified)	i
COc1ccc(CN2CCN(C)CC2)cc1OCc1ccccc1	i
O=[N+]([O-])c1cccc(CNC2CCCCCC2)c1	+
Cc1cc(C(C)(C)C)ccc1OCCN1CCOCC1	i
Cc1cc(Cl)c(OCCn2ccnc2)c(Br)c1	+
Cc1c(C(=O)Nc2ncn[nH]2)cccc1[N+](=O)[O-]	i
Cc1sc(NC(=O)c2cccs2)c(C(=O)O)c1C	+
NC(=O)C1CCN(C(=O)c2ccccc2NC(=O)c2ccc(Br)cc2)CC1	i
CC(C)c1ccc(C(=O)Nc2ccc(N(C)C)cc2)cc1	i
CN1CCN(c2cc3c(nn2)Oc2ccccc2N3C)CC1	i
Cc1cc(C)c(C)c(OCCCCN2CCOCC2)c1	+
O=S(=O)(c1ccc(Cl)cc1)N1CCN(C2CCCC2)CC1	i
Cc1ccc(S(=O)(=O)Nc2ccc(C(=O)CC(=O)Nc3ccccc3)cc2)cc1	i
CN1CCN(CCOCCOc2c(Cl)cc(Cl)cc2Cl)CC1	i
O=C(Nc1ccc(Cl)cc1)c1ccccc1Br	i
SMILES	Chlamy TAG
Cc1ccc(OCCn2ccnc2)c(Cl)c1	i
CCc1cccc(NC(=O)c2c(F)c(F)c(F)c(F)c2F)c1	i
NC(=O)c1ccccc1NC(=O)CCCc1ccccc1	i
CS(=O)(=O)N(Cc1ccccc1Cl)c1ccc(C(=O)Nc2cccnc2)cc1	i
Cc1nc2ccc(NC(=O)Nc3ccc(N(C)C)cc3)cc2nc1C	i
C/C=C(\C)CN1CCN(C/C=C/c2ccccc2)CC1	+
CS(=O)(=O)N1CCN(C2C3CC4CC(C3)CC2C4)CC1 (stereo unspecified)	+
CCN(CC)C(=O)C1CCCN(Cc2ccc(C)cc2)C1 (stereo unspecified)	i
COc1cccc(C(=O)Nc2ccc3oc(-c4ccncc4)nc3c2)c1	+
O=C(Nc1cccnc1)c1ccc(-c2cccc(Cl)c2)o1	i
COc1cc(NC(=O)COc2ccccc2C)c(OC)cc1Cl	i
Cc1cc(Br)ccc1OCCN1CCN(C)CC1	i
COc1cc(CN2CCN(Cc3ccc([N+](=O)[O-])cc3)CC2)cc(OC)c1	+
O=C(O)c1ccc(NC(=O)c2ccccc2Cl)cc1	i
O=C(Nc1ccc(S(=O)(=O)N2CCCC2)cc1)c1ccc(Cl)cc1Cl	+
O=[N+]([O-])c1ccc(CN2CCN(C3CCN(Cc4ccccc4)CC3)CC2)cc1	i
